Laboratory results as given in the supplement of paper PMC3334620.
Over roughly 33,000 sequences, “E-score (-0.5 to 0.5)” has its median near -0.035; the highest 2% begin near 0.35. The full list was thinned out, with the highest values kept by preference.

These sequences were tested against T1, Pdr3 (UniProt P33200) (assay: PBM E-score (8-mer binding enrichment) (E-score (-0.5 to 0.5)); higher = stronger / more preferred TF binding). Conditions: protein concentration: 200 nM; construct: GST-full length.
T1 sequence: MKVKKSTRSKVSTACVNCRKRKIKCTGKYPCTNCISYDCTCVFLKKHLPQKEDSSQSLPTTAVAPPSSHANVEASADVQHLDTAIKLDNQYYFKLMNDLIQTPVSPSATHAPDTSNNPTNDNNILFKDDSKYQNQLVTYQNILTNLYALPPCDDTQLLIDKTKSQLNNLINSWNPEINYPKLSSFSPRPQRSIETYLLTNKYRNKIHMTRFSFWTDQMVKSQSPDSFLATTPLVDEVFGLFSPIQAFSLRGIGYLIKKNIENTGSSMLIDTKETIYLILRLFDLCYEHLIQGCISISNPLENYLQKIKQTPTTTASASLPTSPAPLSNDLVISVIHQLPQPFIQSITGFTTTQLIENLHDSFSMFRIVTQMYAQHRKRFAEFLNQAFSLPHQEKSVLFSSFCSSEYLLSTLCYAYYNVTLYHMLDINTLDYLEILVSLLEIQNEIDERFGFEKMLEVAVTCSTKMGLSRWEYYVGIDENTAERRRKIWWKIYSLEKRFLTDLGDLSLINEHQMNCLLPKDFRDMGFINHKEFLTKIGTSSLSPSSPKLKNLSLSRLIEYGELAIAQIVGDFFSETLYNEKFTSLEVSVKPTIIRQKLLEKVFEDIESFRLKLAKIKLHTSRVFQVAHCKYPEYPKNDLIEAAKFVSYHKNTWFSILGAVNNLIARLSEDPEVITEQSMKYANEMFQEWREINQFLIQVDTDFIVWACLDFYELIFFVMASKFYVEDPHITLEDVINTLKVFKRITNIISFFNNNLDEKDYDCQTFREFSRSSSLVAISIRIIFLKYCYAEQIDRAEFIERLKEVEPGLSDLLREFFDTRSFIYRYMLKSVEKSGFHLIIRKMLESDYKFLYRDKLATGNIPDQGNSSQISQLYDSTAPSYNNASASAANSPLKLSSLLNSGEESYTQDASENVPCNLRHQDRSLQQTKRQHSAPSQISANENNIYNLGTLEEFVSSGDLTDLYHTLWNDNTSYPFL
Summary of the method: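 For each ungapped eight-base word taken together with its reverse complement, the Universal PBM Analysis Suite assigned an E-score. Binding data came from GST-tagged yeast transcription factors, applied at about 100-200 nM, on universal all-10-mer Agilent arrays made double-stranded by primer extension. Fluorescent anti-GST marked bound protein, and scans were normalised with masliner.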

Sequence	PBM E-score
TCGGCCGA	0.377
GCGGATAA	0.342
AAGGAAGA	-0.2
CAGTCTTC	-0.147
AGCTTCCA	0.0336
CCAACGGA	0.362
AGGGAATG	-0.0936
AAATCCGT	0.246
AGCCTTTA	-0.193
GTACGGAC	0.278
CGGCATTA	0.357
AAAACCCG	0.319
ATTCAAAA	0.0638
GATTCCAA	-0.0548
AGTCTGCG	-0.259
CGCTCCAA	-0.0785
CCTGGCCA	-0.107
CCCTAATA	-0.113
GACGTCTC	-0.145
CAGTTCCG	0.473
AGCACTTA	-0.102
AATATTTG	0.0496
GATCGGTA	0.146
CTACTCCA	-0.162
ATGCGCGC	0.275

Sequence	PBM E-score
CCACGGAG	0.429
AACCAGAG	-0.12
TAATGCAA	-0.241
GGGGATAA	0.0548
CGGGCCCG	0.44
CGGAAAAC	0.375
ACGCGCAC	-0.111
CTCTTCTC	-0.18
AGCGGGCA	-0.048
ATTACGGG	-0.0819
AGCGGGGA	0.0517
CGCGGCGC	0.398
ACGGAAAT	0.452
GGCTCGGA	0.338
AACCACCC	-0.00213
CCCACGGG	0.311
CATGCCGA	0.248
AACCGGAT	0.316
CGGAACGA	0.464
CCCAACTC	0.16
AACTTCCT	-0.108
TAAACGAA	-0.0987
CCGTTCCC	0.253
ACGAATGC	-0.158
ACATCGCG	0.0219

Sequence	PBM E-score
AGCGGAGA	0.232
TCGCTAGA	-0.125
GTCCGGCA	0.295
ATTCGGAC	0.275
ACCGTTGG	0.0171
ATTTCCTG	0.0852
CATGCCGG	0.36
CCCTTCCA	-0.00559
AGGAAAAC	0.0846
ATTCCGAA	0.436
CTAGAAAG	-0.189
GCCGGAAA	0.42
GGAGCACA	0.0257
CGGCGGAA	0.456
ACGCCCCG	0.181
ATCGGATC	0.301
ACCGGATC	0.34
TGGAACCA	0.188
CCACAGGA	-0.15
TAGGGAAA	-0.15
CAGACGGG	0.103
AATCCGGT	0.294
GGCCGAAA	0.199
CCCGGCGA	0.296
CACCGACC	0.0698

Sequence	PBM E-score
GCCGGAGC	0.236
ACGGAGAC	0.321
GTATCTAA	0.0522
AAGGTCAG	-0.201
CGCGGGTC	0.331
CGGGAACG	0.285
ACGGAAGC	0.427
ACCGCGGC	0.399
CGGATCCA	0.413
CGGTTCCC	0.153
CTCCGTTC	0.367
GGCGGACC	0.357
CATCCGCA	0.237
ATTTTGGC	0.16
TTCAGAAA	-0.195
CTTCGGAA	0.438
CCATCCCG	0.31
ACCCCGTA	0.006
AGGAAGTC	-0.162
AATACCCC	0.188
CGATTGCG	0.202
TGGGAAAA	-0.104
CGGCGAGA	0.0811
CCCGGATC	0.419
ATTTCCGA	0.338

Sequence	PBM E-score
GTGGCCGA	0.107
ACTGAGCG	-0.185
ACAAGCCC	-0.157
AAATATAT	0.19
CGGCGTAA	-0.0269
GCGGATGA	0.303
AGACGGAT	0.249
CTCATTCA	-0.0959
CTCCCCGA	0.053
AGTTCCAC	-0.00065
CTCCGCGC	0.368
CCGGAAAC	0.447
AGGCAGCC	0.0506
AACACGGA	0.374
CGGGTCAA	0.387
CCGCCCCC	0.0913
ACCGATGG	-0.0565
CCGAGAAG	0.183
CCGGCGGC	0.325
ATCGGCAT	0.175
AAAGTTAC	-0.127
CGGGATCC	0.417
AGCTCCGC	0.287
CATAAAGG	-0.0331
CATTTGTA	-0.0519

Sequence	PBM E-score
ATACGGAC	0.239
GTTCCGGA	0.475
GGACCGCA	0.243
ACCCGGGC	0.424
CCGATCCG	0.371
AGAATGCG	0.0628
CGCGGAGC	0.445
AAGAGCCC	-0.00683
ACCGCGGT	0.4
GTAACGGA	0.397
ACCGGGAA	0.309
CAAGGCGA	-0.174
CTGAACTC	-0.215
CTAATCTC	-0.0806
ACTGGGCT	0.0297
ATCCGCGC	0.309
ACTTCCGG	0.42
GAGACTCC	0.0113
CTAGAAGC	-0.166
CTGGAAAA	0.144
ACCCAGTC	-0.0225
CATAACGC	-0.102
GCGGCGGA	0.404
CACGGAGC	0.374
GCTGCAAA	-0.0739

Sequence	PBM E-score
CTTCGGAC	0.283
ACCTACGC	-0.0495
CCCGGAAG	0.419
AATTCGGA	0.365
CACGGGAG	0.0682
CCTACTCC	-0.0705
CATCCGGG	0.261
ACTGGGAC	-0.0292
CTGAGGAC	-0.0292
CACGGATG	0.284
CTTCCGGA	0.451
GGAGTAAC	0.0889
GTGCCTAA	-0.288
GAAGGAAC	0.0934
CCGGATCA	0.389
ATTATCCA	0.0658
CTGAGTGA	0.179
AATCCGCA	0.246
GGTCAAAC	0.0507
GGCTAAGA	-0.0826
ACCGGACG	0.311
AGAGGATG	0.0386
